Reference: PubChem BioAssay AID2401 (Southern Research Specialized Biocontainment Screening …, 2010)
The campaign covered roughly 2,200 compounds. About 530 (24%) were called active. These entries were drawn from the full list. Measured potencies and affinities stand elsewhere. A number with no mark means an inactive call.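 The calls were made as follows: active = inhibition above a set limit at one or more concentrations of the dose series; inactive = inhibition under that limit at every dose.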

Assay: S. Typhimurium nonspecific reporter signal inhibition – Salmonella Typhimurium, GFP fluorescence, counter-screen for PhoP regulon inhibitor project, dose response (AID 2401);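 also: S. typhimurium with Mg-insensitive nmpC-GFP reporter grown at 10 µM Mg2+; drop in reporter fluorescence reflects general culture growth inhibition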
Details: 4 h; series mostly up to 150 µM; inhibition: at the top concentration

SMILES	inhibition
NC(=O)CCc1c[nH]c2ccccc12	-21.9%
O=C(Cc1c[nH]c2ccccc12)N/N=C/c1ccc(F)cc1	-15.5%
CCc1nn2cc(C(=O)c3cc(Cl)ccc3O)cnc2c1-c1ccc(F)cc1	-4.45%
Cc1cc(C(=O)COC(=O)CNC(=O)c2ccco2)c(C)n1Cc1ccco1	-20.9%
c1ccc(Nc2ccnc(Nc3ccccc3)n2)cc1	29.3%
Cc1[nH]c2ccccc2c1C(O)CN1CCN(c2cccc(C(F)(F)F)c2)CC1 (centres undefined)	-0.27%
Brc1cccc(CNc2nc3ccccc3n2CCN2CCCCC2)c1	4.39%
CC(C)CCNC(=S)Nc1ccc([N+](=O)[O-])cc1	2.69%
Cc1cc(C(=O)N/N=C/c2ccc[nH]2)no1	-10.4%
CC1=CC(C)C2(CO)COC(c3ccccc3O)C1C2C (centres undefined)	-15.8%
CCOC(=O)c1sc(-c2ccc(C(F)(F)F)cc2)nc1O	8.9%
CC(Oc1ccc(Cl)cc1)c1ccnn1S(=O)(=O)c1ccccc1 (centres undefined)	0.01%
CC(=O)Nc1ccc(S(=O)(=O)N2CCC(n3cnc4cc(F)ccc43)CC2)cc1	-27.3%
CCOC(=O)C1=C(C)N=c2s/c(=C\c3ccncc3)c(=O)n2C1c1ccc2c(c1)OCO2 (centres undefined)	26.9%
COc1ccc(C(=O)COc2nc(C)cc(C)c2C#N)cc1	-5.05%
COc1ccc2nc(NC(=O)C3CCCN3S(=O)(=O)c3ccc(C)cc3)sc2c1 (centres undefined)	-14.7%
Clc1ccc(Nc2ncnc3c2cnn3-c2ccccc2)cc1	-8.79%
COc1cc(CNc2ccc(CNc3ncn[nH]3)cc2)ccc1OCC(=O)NC(C)(C)C	-15.3%
NC[C@@]12CCCC1C1CCC2C1 (some centres undefined)	-36.1%
O=C(Oc1ccc[nH]c1=O)c1cc([N+](=O)[O-])cc([N+](=O)[O-])c1	21.5%

SMILES	inhibition
CC(O)CNc1cc(N)c([N+](=O)[O-])cc1[N+](=O)[O-] (centres undefined)	14.5%
CC(NC(=O)C1(C)CC1(Br)Br)C(C)(C)C (centres undefined)	-28.4%
Cc1cc(C(=O)N/N=C/c2cc(Br)cc(Br)c2OC(=O)c2ccccc2)n[nH]1	2.66%
Cc1cc2ncn(C3CC(=O)N(Cc4ccc(N5CCCC5=O)cc4)C3=O)c2cc1C (centres undefined)	-18.1%
O=C(CSc1nnc2n(C3CCCCC3)c(=O)c3ccccc3n12)OC1CCCCC1	-4.67%
Cc1ccc2cc(C(=O)O)c(C)nc2c1	0.56%
Cc1ccccc1NC(=O)Nc1cccs1	-3.85%
Cc1ccc(S(=O)(=O)N2CCCC2C(=O)OCc2ccco2)cc1 (centres undefined)	3.11%
CCCOc1ccc(Cn2cnc3ccccc32)cc1	8.82%
Cc1cc(C)nc(NC(=O)Cc2cccs2)n1	0.59%
Cc1c(C)n(Cc2ccccc2)c2ncnc(N)c12	-3.49%
O=C(NCc1cccnc1)c1cc2ccccc2oc1=O	-3.7%
CCn1cc(C(=O)NCc2ccncc2)c(=O)c2cc(F)c(N3CCN(C(=O)c4ccco4)CC3)cc21	-34.3%
COC(=O)Cc1ccc(NC(=S)N2CCN(c3ccc(F)cc3)CC2)cc1	-7.16%
Cc1cc(SCC(N)=O)nc(SCC(=O)c2ccccc2)n1	-14.3%
COC(=O)C1(O)CC(C(C)C)=NN1C(=O)c1ccc(Cl)cc1 (centres undefined)	-22.4%
Cc1ccc(C(=O)NC(=S)Nc2cccc3c(C)cc(C)nc23)cc1	-25.1%
Cc1ccc(Nc2nnc(C3C(=O)N(C)C4(C)CC3c3cc(Br)ccc3O4)s2)cc1 (centres undefined)	2.31%
Cc1cccc(OCCSCc2nc3ccccc3[nH]2)c1	34%
Cn1c(SCC(=O)N2c3ccccc3CCc3ccccc32)nnc1-c1cc2ccccc2cc1O	20.2%

SMILES	inhibition
O=C(Cn1nc(C(F)(F)F)c2c1CCCCC2)N1CCOCC1	-0.36%
CCOC(=O)C1=CSC2=NS(=O)(=O)CCN12	-28.4%
[O-]/[N+](=C\c1ccncc1)c1ccccc1	-18.9%
Cc1c(C(=O)Nc2cccc(Cl)c2)c2ccccn2c1CCc1ccncc1	-15.3%
COc1cc(C)ccc1OCCCOc1ccccc1Br	-5.6%
COC(=O)c1cc(C#N)c(Oc2ccccc2OC)nc1C	-10.3%
Cc1occc1C(=O)n1cnc2ccccc21	-6.49%
COc1cccc2[nH]c3c(N4CCC(C)CC4)ncnc3c12	-17.3%
NC(=O)C1(NC(=O)[C@@H]2CC3(CC(c4cccc(NC(=O)[C@@H]5CCC(=O)N5)c4)=NO3)CN2C(=O)Cc2ccc(Cl)cc2)CC1 (some centres undefined)	-35.9%
Cc1ccc(/C(O)=C2\C(=O)C(=O)N(CC(C)O)C2c2cccc(F)c2)cc1 (centres undefined)	-9.74%
CCCCOc1ccc(S(=O)(=O)NNC(=O)C2Cc3c(ccc4ccccc34)O2)cc1 (centres undefined)	-7.66%
O=C(CN1CCCCC1)Nc1cccc(Br)c1	1.22%
Cc1ccc(S(=O)(=O)c2c(C(=O)c3ccccc3)cnc3cc4c(cc23)OCCO4)cc1	4.08%
OC(COc1ccc2ccccc2c1Br)Cn1ccnc1 (centres undefined)	19.7%
CC(C)c1ccc(C2NC(=O)NC3=C2CCc2ccccc23)cc1 (centres undefined)	-15.2%
CCCCOc1ccc(NC(=O)Nc2nnc(C)s2)cc1	-12.1%
N/C(=N/OC(=O)c1ccccc1Cl)c1ncc([N+](=O)[O-])s1	27.3%
O=C(Nc1ccc(Cl)c(Cl)c1)Nc1ccccc1O	18.8%
CC(=O)c1ccc(NC(=O)Nc2cccc(Cl)c2)cc1	12.5%
